Inconclusive results are not listed. Active and inactive are the calls of the source. Calls come from the whole dose curve.
Potency is the fitted concentration of half-maximal effect.

A short description of the assay: A qHTS for Small Molecule Inhibitors of Shiga Toxin (Confirmatory). Note: nearly all actives have a fitted effect of over 75% in size. As to conditions: Cell-based Shiga toxin protection reporter assay; series mostly up to 38.3 µM. Background: Quantitative high-throughput screening tests each substance at several concentrations.
Regarding `Cc1ccc(NC(=S)c2nc3ccccc3s2)cc1`, the Potency was 0.895 µM (active).

On to `CSCc1cc(N2CCOCC2)nc(SCc2ccc(Cl)cc2Cl)n1`, for which the Potency entry is “inactive”.

For `CC1(C)Cc2c(cnn2-c2ccccc2)C(NC(=O)CCN2CCCCO2)C1` (configuration not stated), the Potency result is “inactive”.

In the case of `O=C(Nc1ccc2oc(-c3ccccc3)nc2c1)c1ccc2c(c1)OCCO2`, the Potency is 14.2 µM (active).

`N=c1c(S(=O)(=O)c2ccc(Cl)cc2)cc2c(=O)n3ccccc3nc2n1C1CCCCC1`: the Potency entry is “inactive”.

In the case of `Cc1sc(NC(=O)CCCC(=O)O)c(C(N)=O)c1-c1ccccc1`, the Potency is 11.3 µM (active).

For `O=C(NCCN1C(=O)S/C(=C\c2ccc(Cl)cc2)C1=O)c1ccc(F)c(S(=O)(=O)N2CCOCC2)c1`, the Potency was 6.34 µM (active).

`Cc1c(NC(=O)c2ccc3c(c2)OCO3)cccc1-c1nc2ccccc2o1`: the Potency was 20 µM (active).

On to `Cc1ccc(NC(=O)c2cc(S(=O)(=O)N3CCCCC3)ccc2N2CCOCC2)cc1F`, for which the Potency was 0.04 µM (active).

For `C=CCn1c(=S)[nH]c2cc(-c3ccccc3)sc2c1=O`, the Potency is 0.0113 µM (active).

Take `COc1ccc2nc(SCC(=O)Nc3ccc4c(c3)CCC4)[nH]c2c1`: the Potency result was “inactive”.

For the compound `Cc1cc(C(=O)COC(=O)c2cccn2C)c(C)n1Cc1ccco1`, the Potency was 0.252 µM (active).

As for `Cc1cc(N2CCCCCC2)nc(-c2ccccc2O)n1`, the Potency is 17.9 µM (active).

Take `Cc1sc(NC(=O)COc2cccc(-n3cnnn3)c2)c(C#N)c1C`: the Potency entry is “inactive”.

In the case of `CCOC(=O)N1CCN(C(=O)CCC(=O)c2ccc(OCC)cc2)CC1`, the Potency result was “inactive”.

Regarding `O=C(Sc1cccc2cccnc12)c1ccccc1Br`, the Potency was 8.95 µM (active).

For `Cc1cccc(NC(=O)CCN2C(=O)c3ccccc3S2(=O)=O)c1C`, the Potency was 20 µM (active).

In the case of `Cc1nn(-c2ccc(Cl)cc2)c(N)c1C(O)(CSc1nccn1C)C(F)(F)F` (configuration not stated), the Potency result is “inactive”.

`CCn1cc(C(=O)NCc2ccccc2Cl)cn1`: the Potency entry was “inactive”.

Regarding `COc1ccccc1CNc1nc2ccccc2n1CCN1CCCCC1`, the Potency result was “inactive”.

As to `COc1ccccc1C(=O)Nc1ccc(N2CCN(C(C)=O)CC2)cc1`, the Potency result was “inactive”.

As to `Cc1ccc(C(=O)CSc2nnnn2C(C)C)c(C)c1`, the Potency is 0.449 µM (active).

(Values after PubChem BioAssay AID2320 (National Center for Advancing Translational Sciences (NCATS), 2010).)
